Measured values: PubChem BioAssay AID493076 (National Center for Advancing Translational Sciences (NCATS), 2011)
The list shows a part of the results. Inconclusive results are not listed. The call rests on the fitted dose curve; in most records, active means well fitted curve in the direction sought with a large enough effect; inconclusive means small, poorly fitted or top-dose-only effect, or effect the other way, or another doubt; inactive means no such curve, though single readings can be large or run the other way.

target: Thyrotropin-releasing hormone receptor (Homo sapiens) (UniProt P34981); test: qHTS for Small Molecule Agonists and Allosteric Enhancers of Human TRH Receptor: Confirmation Screen for Enhancers; conditions: TRH receptor cell assay, enhancer confirmation qHTS; series mostly up to 46.1 µM; activity change, negative = inhibition: at the top concentration; further: 0% is about no effect
Sequence (P34981 whole entry, looked up): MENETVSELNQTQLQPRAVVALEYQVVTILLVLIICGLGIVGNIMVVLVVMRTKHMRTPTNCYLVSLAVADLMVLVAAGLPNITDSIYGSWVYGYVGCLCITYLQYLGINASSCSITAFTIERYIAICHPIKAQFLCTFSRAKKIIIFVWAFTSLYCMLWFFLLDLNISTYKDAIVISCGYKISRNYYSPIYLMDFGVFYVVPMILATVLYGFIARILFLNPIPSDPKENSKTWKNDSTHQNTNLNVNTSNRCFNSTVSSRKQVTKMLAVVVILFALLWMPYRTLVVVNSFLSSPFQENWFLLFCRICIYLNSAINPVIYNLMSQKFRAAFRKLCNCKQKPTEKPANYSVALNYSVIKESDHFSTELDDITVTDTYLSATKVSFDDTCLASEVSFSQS
Source text: NIH Chemical Genomics Center [NCGC]
NIH Molecular Libraries Probe Centers Network [MLPCN]
Assay Submitter (PI): Marvin Gershengorn
This project aims to identify small drug-like molecules that activate (agonists) the thyrotropin releasing hormone (TRH) receptor (TRHR) or enhance its TRH-stimulated activity (allosteric enhancers). TRHR, a drug-accessible cell surface receptor expressed in specific brain regions, and its ligand TRH have been implicated in several central nervous system disorders, including depression and anxiety. Small molecule TRHR agonists or allosteric enhancers that are metabolically stable and able to cross the blood-brain barrier might serve as probes to elucidate the roles of brain TRH receptors in animal models, and might be valuable as lead compounds for the development of drugs to treat patients with central nervous system disorders.
Upon TRHR-Gq activation in TRHR cells, intracellular calcium is released from stores in the endoplasmic reticulum. […] This primary screen measures compound-induced enhancement of an EC20 stimulation of the receptor by its native ligand.
For the HTS assay freshly prepared cells are plated at a density of 2000/well in 3 ul of complete DMEM medium containing 10% serum in 1536-well plates and cultured over night at 37 C in a humidified incubator with 5% CO2. The next day, 2 ul of a no wash calcium dye (ABD Bioquest) was added to the cells and plates were incubated at room temperature for 1 hour. For the assay, assay plates were loaded into the FDSS kinetic plate reader. A 10 cycle (1 second/cycle) baseline measurement is taken and then the FDSS online 1536 pintool delivers 23 nl of compound library (as well as TRH controls) to the plate. The plate is measured for kinetically at 1 cycle/sec for 180 seconds and is considered to be the agonist portion of the assay (eg, compounds which activate a positive calcium response during this portion are flagged as potential agonists). Following the 180 second read, 1 ul of either an EC20 (positive modulation assay) is delivered by an onboard pipette head. Measurements are taken kinetically for an additional 180 seconds.
TRHR FDSS Screening Protocol
1. Reagent, 3 uL 2000 cells/well 1536 TC treated Black plate in media containing 10% FCS
2. Time, 18 hours, 33.5C 5% CO2 (cells grown at 37C)
3. Reagent, 2 uL ABD fluo-8 Ca dye
4. Time, 30 min-1.5hrs hours, Room temp (6 plates/batch)
5. Detector, EX 480/EM 530C, FDSS 10 cycles baseline (1sec/cycle)
6. Compound, 23 nL of stock solution from library
7. Detector, EX 480/EM 530C, FDSS 230 cycles (1sec/cycle) Agonist mode
8. Compound, 1 ul EC20 of TRH made up in HEPES HBSS, 10 nM final
9. Detector, EX 480/EM 530C, FDSS 100 cycles (1sec/cycle) Potentiator mode

Activity change, negative = inhibition, inactive:
CC(=O)c1cc(NC(=O)c2ccccc2)c(=O)oc1/C=C/N(C)C 0.662%
Cc1cc(C(=O)CCl)c(C)n1CC1COc2ccccc2O1 (stereo not drawn) -7.04%
Cn1cccc1C1(C(F)(F)F)NCCNC1=O (stereo not drawn) -9.47%
